# Unmarked numbers belong to inactive results. Results filed as inconclusive are left out. A call without a number means that no potency is given here. The source made the active and inactive calls. Unless noted, calls come from the whole dose curve; as a rule, active = well fitted curve in the direction sought with a large enough effect in the repeat runs; inconclusive = weak or mixed curves; inactive = no such curve, though single readings can be large; an effect the other way counts as inactive or inconclusive.
# Tests used:
# [1] = qHTS assay for small molecules that induce genotoxicity in human embryonic kidney cells expressing luciferase-tagged ATAD5 (AID 651632); note: nearly all actives have a fitted effect of over 15% in size
# In short: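 Luminescence read-out: after 16 hr compound exposure at 37C, ATAD5-luciferase HEK293T cells received Amplite, 30 min RT, then CCD imaging. A rise in signal marks genotoxic stress.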
# [2] = qHTS assay for small molecule agonists of the p53 signaling pathway - cell viability (AID 651633; calls by dose curve;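 note: p53RE-bla HCT reporter cells with a stable beta-lactamase p53 reporter; series mostly up to about 83 µM; nearly all actives have a fitted effect of over 30% in size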)
# In short: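 p53RE-bla cells were treated with compound for 16 hours at 37 C. Cytotoxicity was then measured as CellTiter-Glo luminescence after 30 min at room temperature.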
# [3] = qHTS assay for small molecules that induce genotoxicity in human embryonic kidney cells expressing luciferase-tagged ATAD5 - cell viability (AID 651634; calls by dose curve; note: nearly all actives have a fitted effect of over 25% in size)
# In short: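 HEK293T ATAD5-luc cells, 2,000/well; compound 15.5 hr, 37C/5% CO2; CellTiter-Fluor 30 min, 37C; fluorescence read.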
# [4] = qHTS assay for small molecule disruptors of the mitochondrial membrane potential - cell viability (AID 720634; calls by dose curve;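 note: human HepG2 liver cancer cells; series mostly up to about 83 µM; nearly all actives have a fitted effect of over 20% in size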)
# In short: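 Luminescence from CellTiter-Glo (ATP content) gave viability in HepG2 cells, read in the same wells as the MMP dye assay after 1 hr compound exposure at 37 C.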
# [5] = qHTS assay for small molecule disruptors of the mitochondrial membrane potential (AID 720635); note: potency is the fitted concentration of half-maximal effect
# In short: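 HepG2 cells exposed to compound 1 hr at 37C, then Mito-MPS dye 30 min. Ratio read of aggregate (540/590 nm) versus monomer (490/535 nm) fluorescence.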
# [6] = qHTS assay to test for compound auto fluorescence at 590 nm (red) in HepG2 cells (AID 720674)
# In short: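 HepG2 cells, 2,000 per well in MEM with 10% FBS, attached overnight at 37 C, then got 23 nL compound or DMSO. After 1 hr at 37 C, 5% CO2, red fluorescence was read at 540/590 nm against Rose Bengal sodium as reference.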
# [7] = qHTS assay to test for compound auto fluorescence at 535 nm (green) in HepG2 cells (AID 720675)
# [8] = qHTS assay to test for compound auto fluorescence at 460 nm (blue) in HEK293 cells (AID 720678)
# In short: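 Blue read-out at excitation 405 nm and emission 460 nm follows overnight compound exposure of HEK293 cells at 37C in 5% CO2. Activity is given as auto fluorescence equivalency to triamterene.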
# [9] = qHTS assay to test for compound auto fluorescence at 590 nm (red) in HEK293 cells (AID 720679)
# In short: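 Red channel, Ex/Em 540/590nm; signal expressed as equivalency to Rose Bengal sodium. HEK293, 2,000 cells/well, 10% dialyzed FBS; 23 nL compound pinned after 4-5 hr attachment; overnight 37C/5% CO2 before reading.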
# [10] = qHTS assay to test for compound auto fluorescence at 535 nm (green) in HEK293 cells (AID 720680)
# [11] = qHTS assay to test for compound auto fluorescence at 460 nm (blue) in HEK293 cell free culture (AID 720681)
# In short: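 Compounds were added to cell-free DMEM with 10% FBS and fluorescence read directly. The blue channel used 405 nm excitation and 460 nm emission, with triamterene as the reference fluorophore.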
# [12] = qHTS assay to test for compound auto fluorescence at 535 nm (green) in HEK293 cell free culture (AID 720682)
# In short: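 Read-out: 485/535 nm fluorescence intensity, calibrated against fluorescein. Medium only (DMEM + 10% FBS, no cells); test compound or DMSO vehicle added by pintool before plate reading.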
# [13] = qHTS assay to test for compound auto fluorescence at 590 nm (red) in HEK293 cell free culture (AID 720683)
# In short: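 Cell-free wells of DMEM with 10% FBS received compound, and intrinsic fluorescence was read at excitation/emission 540/590 nm. Values expressed as equivalence to Rose Bengal sodium.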
# [14] = qHTS assay to test for compound auto fluorescence at 590 nm (red) in HepG2 cell free culture (AID 720684)
# In short: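 Auto fluorescence equivalency versus Rose Bengal sodium, red channel Ex/Em 540/590 nm; compounds in cell-free MEM/10% FBS; DMSO vehicle control.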
# [15] = qHTS assay to test for compound auto fluorescence at 460 nm (blue) in HepG2 cell free culture (AID 720685)
# In short: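 Cell-free plates of MEM plus 10% FBS received 23 nL compound or DMSO vehicle; blue-channel (405/460 nm) intensity scored against triamterene as reference fluorophore.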
# [16] = qHTS assay to test for compound auto fluorescence at 535 nm (green) in HepG2 cell free culture (AID 720686)
# [17] = qHTS assay to test for compound auto fluorescence at 460 nm (blue) in HepG2 cells (AID 720687)
# In short: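 HepG2 cells in MEM with 10% FBS, attached overnight at 37 C, were exposed to compound or DMSO for 1 hr at 37 C, 5% CO2. Blue fluorescence was read at 405/460 nm, with triamterene as reference fluorophore.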
# [18] = biological target: Glucocorticoid receptor (Homo sapiens) (UniProt P04150); assay: qHTS assay to identify small molecule agonists of the glucocorticoid receptor (GR) signaling pathway (AID 720691; active = well fitted activation curve with a large enough effect in the signal ratio in the repeat runs, not every such curve was filed as active; the % refers to the signal ratio)
# Sequence of Glucocorticoid receptor (Homo sapiens) (P04150 whole entry, looked up): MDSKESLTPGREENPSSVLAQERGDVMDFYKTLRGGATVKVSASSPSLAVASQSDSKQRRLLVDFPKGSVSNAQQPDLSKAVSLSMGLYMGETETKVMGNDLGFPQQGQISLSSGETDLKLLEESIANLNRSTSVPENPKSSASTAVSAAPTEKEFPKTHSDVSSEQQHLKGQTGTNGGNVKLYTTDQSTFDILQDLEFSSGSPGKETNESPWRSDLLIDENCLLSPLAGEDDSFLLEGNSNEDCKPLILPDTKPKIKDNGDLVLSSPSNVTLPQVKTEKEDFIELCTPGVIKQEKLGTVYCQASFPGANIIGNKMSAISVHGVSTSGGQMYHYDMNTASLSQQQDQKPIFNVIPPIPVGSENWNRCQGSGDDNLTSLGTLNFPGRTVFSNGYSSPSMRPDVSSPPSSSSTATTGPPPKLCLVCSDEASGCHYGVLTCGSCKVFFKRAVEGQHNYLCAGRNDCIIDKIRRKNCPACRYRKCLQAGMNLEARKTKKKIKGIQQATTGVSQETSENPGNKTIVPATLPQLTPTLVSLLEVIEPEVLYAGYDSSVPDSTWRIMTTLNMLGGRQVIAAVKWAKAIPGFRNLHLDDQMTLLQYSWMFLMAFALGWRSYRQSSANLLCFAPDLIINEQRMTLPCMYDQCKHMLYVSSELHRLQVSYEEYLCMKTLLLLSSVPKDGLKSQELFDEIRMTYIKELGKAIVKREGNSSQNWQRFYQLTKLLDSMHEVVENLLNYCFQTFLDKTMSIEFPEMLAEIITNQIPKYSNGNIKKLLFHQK
# In short: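 HeLa GR-bla reporter line; cells pre-incubated 4 h, compound in DMSO 18 h at 37 C; LiveBLAzer B/G FRET substrate 2 h RT; fluorescence intensity read-out.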
# [19] = biological target: Glucocorticoid receptor (Homo sapiens) (UniProt P04150); assay: qHTS assay to identify small molecule antagonists of the glucocorticoid receptor (GR) signaling pathway (AID 720692; active = well fitted inhibition curve with a large enough effect in the signal ratio in the repeat runs, not every such curve was filed as active; the % refers to the signal ratio)
# In short: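 Read-out: beta-lactamase FRET substrate fluorescence, 2 h at room temperature, in HeLa cells stably carrying a GRE-driven bla reporter. Compounds were co-incubated with 5 nM dexamethasone agonist (final) for 18 h at 37 C.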
structure (smiles),measurement,setting,value
COCc1nnc(-c2ccc[n+]([O-])c2)n1-c1c(Cl)c(Cl)cc2[nH]c(=O)c(=O)[nH]c12,Potency,[1],inactive
same,outcome,[2],inactive
same,outcome,[3],inactive
same,outcome,[4],inactive
same,Potency,[5],inactive
same,outcome,[6],inactive
same,outcome,[7],inactive
same,outcome,[8],inactive
same,outcome,[9],inactive
same,outcome,[10],inactive
same,outcome,[11],inactive
same,outcome,[12],inactive
same,outcome,[13],inactive
same,outcome,[14],inactive
same,outcome,[15],inactive
same,outcome,[16],inactive
same,outcome,[17],inactive
N#Cc1ccccc1C#N,Potency,[1],inactive
same,outcome,[2],inactive
same,outcome,[3],inactive
same,outcome,[4],inactive
same,Potency,[5],inactive
same,outcome,[6],inactive
same,outcome,[7],inactive
same,outcome,[8],inactive
same,outcome,[9],inactive
same,outcome,[10],inactive
same,outcome,[11],inactive
same,outcome,[12],inactive
same,outcome,[13],inactive
same,outcome,[14],inactive
same,outcome,[15],inactive
same,outcome,[16],inactive
same,outcome,[17],inactive
O=Cc1ccc(C(=O)O)cc1,Potency,[1],inactive
same,outcome,[2],inactive
same,outcome,[3],inactive
same,outcome,[4],inactive
same,Potency,[5],inactive
same,outcome,[6],inactive
same,outcome,[7],inactive
same,outcome,[8],inactive
same,outcome,[9],inactive
same,outcome,[10],inactive
same,outcome,[11],inactive
same,outcome,[12],inactive
same,outcome,[13],inactive
same,outcome,[14],inactive
same,outcome,[15],inactive
same,outcome,[16],inactive
same,outcome,[17],inactive
same,Potency,[18],inactive
same,outcome,[19],inactive
O=Cc1ccccc1S(=O)(=O)O,Potency,[1],inactive
same,outcome,[2],inactive
same,outcome,[3],inactive
same,outcome,[4],inactive
same,Potency,[5],inactive
same,outcome,[6],inactive
same,outcome,[7],inactive
same,outcome,[8],inactive
same,outcome,[9],inactive
same,outcome,[10],inactive
same,outcome,[11],inactive
same,outcome,[12],inactive
same,outcome,[13],inactive
same,outcome,[14],inactive
same,outcome,[15],inactive
same,outcome,[16],inactive
same,outcome,[17],inactive
same,Potency,[18],inactive
same,outcome,[19],inactive
CC(=O)Nc1ccc(S(=O)(=O)Nc2cc(C)on2)cc1,Potency,[1],inactive
same,outcome,[2],inactive
same,outcome,[3],inactive
same,outcome,[4],inactive
same,Potency,[5],inactive
same,outcome,[6],inactive
same,outcome,[7],inactive
same,outcome,[8],inactive
same,outcome,[9],inactive
same,outcome,[10],inactive
same,outcome,[11],inactive
same,outcome,[12],inactive
same,outcome,[13],inactive
same,outcome,[14],inactive
same,outcome,[15],inactive
same,outcome,[16],inactive
same,outcome,[17],inactive
same,Potency,[18],inactive
same,outcome,[19],inactive
CCOC(=O)CC,Potency,[1],inactive
same,outcome,[2],inactive
same,outcome,[3],inactive
same,Potency,[5],inactive
same,outcome,[6],inactive
same,outcome,[7],inactive
same,outcome,[8],inactive
same,outcome,[10],inactive
same,outcome,[11],inactive
same,outcome,[12],inactive
same,outcome,[13],inactive
same,outcome,[14],inactive
same,outcome,[15],inactive
same,outcome,[16],inactive
same,outcome,[17],inactive
N#CC1(N)CCCCC1,Potency,[1],inactive
same,outcome,[2],inactive
same,outcome,[3],inactive
same,outcome,[4],inactive
same,outcome,[6],inactive
same,outcome,[7],inactive
same,outcome,[8],inactive
same,outcome,[9],inactive
same,outcome,[10],inactive
same,outcome,[12],inactive
same,outcome,[13],inactive
same,outcome,[14],inactive
same,outcome,[15],inactive
same,outcome,[16],inactive
same,outcome,[17],inactive
same,Potency,[18],inactive
C[Si](C)(C)O[Si](O)(O)O,Potency,[1],inactive
same,outcome,[2],inactive
same,outcome,[3],inactive
same,outcome,[4],inactive
same,outcome,[6],inactive
same,outcome,[7],inactive
same,outcome,[8],inactive
same,outcome,[9],inactive
same,outcome,[10],inactive
same,outcome,[11],inactive
same,outcome,[12],inactive
same,outcome,[13],inactive
same,outcome,[14],inactive
same,outcome,[15],inactive
same,outcome,[16],inactive
same,outcome,[17],inactive
same,Potency,[18],inactive
same,outcome,[19],inactive
CC(C)C(C)C,Potency,[1],inactive
same,outcome,[2],inactive
same,outcome,[3],inactive
same,outcome,[4],inactive
same,outcome,[6],inactive
same,outcome,[7],inactive
same,outcome,[8],inactive
same,outcome,[9],inactive
same,outcome,[10],inactive
same,outcome,[11],inactive
same,outcome,[12],inactive
same,outcome,[13],inactive
same,outcome,[14],inactive
same,outcome,[15],inactive
same,outcome,[16],inactive
same,outcome,[17],inactive
same,Potency,[18],inactive
same,outcome,[19],inactive
CCO[Si](CC(C)C)(OCC)OCC,Potency,[1],inactive
same,outcome,[3],inactive
same,outcome,[4],inactive
same,Potency,[5],27.3 µM (active)
same,outcome,[6],inactive
same,outcome,[7],inactive
same,outcome,[8],inactive
same,outcome,[9],inactive
same,outcome,[10],inactive
same,outcome,[11],inactive
same,outcome,[12],inactive
same,outcome,[13],inactive
same,outcome,[14],inactive
same,outcome,[15],inactive
same,outcome,[16],inactive
same,outcome,[17],inactive
same,Potency,[18],inactive
Cc1ccccc1OCC(=O)O,Potency,[1],inactive
same,outcome,[2],inactive
same,outcome,[3],inactive
same,outcome,[6],inactive
same,outcome,[7],inactive
same,outcome,[8],inactive
same,outcome,[9],inactive
same,outcome,[10],inactive
same,outcome,[12],inactive
same,outcome,[13],inactive
same,outcome,[14],inactive
same,outcome,[15],inactive
same,outcome,[16],inactive
same,outcome,[17],inactive
same,Potency,[18],inactive
same,outcome,[19],inactive
CCCCCCC(O)CO (stereo unspecified),Potency,[1],inactive
same,outcome,[2],inactive
same,outcome,[3],inactive
same,outcome,[4],inactive
same,outcome,[6],inactive
same,outcome,[7],inactive
same,outcome,[8],inactive
same,outcome,[9],inactive
same,outcome,[10],inactive
same,outcome,[11],inactive
same,outcome,[12],inactive
same,outcome,[13],inactive
same,outcome,[14],inactive
same,outcome,[15],inactive
same,outcome,[16],inactive
same,outcome,[17],inactive
same,Potency,[18],inactive
same,outcome,[19],inactive
NS(=O)(=O)c1cc2c(cc1C(F)(F)F)NCNS2(=O)=O,Potency,[1],inactive
same,outcome,[2],inactive
same,outcome,[3],inactive
same,Potency,[5],inactive
same,"fluorescence, relative to Rose Bengal",[6],0.362% [at 18.6 µM]
same,"fluorescence, % of fluorescein control",[7],-0.0771% [at 18.6 µM]
same,"fluorescence, % of triamterene",[8],-0.352% [at 18.6 µM]
same,"fluorescence, % of fluorescent control",[9],-0.333% [at 18.6 µM]
same,"fluorescence, % of fluorescein",[10],-0.0035% [at 18.6 µM]
same,"fluorescence, % of fluorescent control",[11],0.05% [at 18.6 µM]
same,activity change,[12],0.0709% [at 18.6 µM]
same,"fluorescence, % of fluorescent control",[13],0.0039% [at 18.6 µM]
same,"fluorescence, % of Rose Bengal",[14],-0.188% [at 18.6 µM]
same,"fluorescence, % of fluorescent control",[15],-0.157% [at 18.6 µM]
same,"fluorescence, % of fluorescein control",[16],0.01% [at 18.6 µM]
same,"fluorescence, % of fluorescent control",[17],-0.066% [at 18.6 µM]
same,Potency,[18],inactive

# — PubChem BioAssay (Tox21)
